Shown are actives, neighbours in structure and some others; about 1.3% of the full set was active somewhere.
EPAC2 ag: EPAC2 (human) agonism; Q8WZA2; EPAC2 activation, biochemical qHTS; response scale: 100% = 6.5 mM cAMP response; Potency, µM (doses to about 154 µM), for inactives: top-dose activation, actives largely listed as activators; 360,000 compounds, 0.079% hits; AID 720711; note: nearly all actives have a fitted effect of over 50% in size
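Each well held 100 nM EPAC2, 250 nM RAP1B-BODIPY-GDP and 50 uM GDP. Fluorescence, read at 5-min intervals to 30 min, was referenced to a 6.5 mM cAMP positive control.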
EPAC1 agonist: agonists of human EPAC1 | O95398 | EPAC1 agonist qHTS, biochemical assay; response scale: 100% = response to 6.5 mM cAMP | Potency, µM (titrated, usually from 154 µM), inactives show at the highest dose activation, actives largely listed as activators | 360,000 compounds, 0.073% hits; note: nearly all actives have a fitted effect of over 60% in size
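Normalized to 6.5 mM cAMP, activity reflects EPAC1-catalysed release of BODIPY-GDP from Rap1B, followed kinetically over 30 min at 480 nm excitation, 540 nm emission. Reaction contained 100 nM EPAC1, 250 nM Rap1B-BODIPY-GDP, 50 uM GDP.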
EPAC1 antagonist: EPAC1 (human) antagonism; O95398; EPAC1 GEF assay, Rap1b-BODIPY-GDP exchange fluorescence; Potency, µM (doses to about 115 µM), inactives show top-dose activity change, negative = inhibition, hits mostly inhibitors; 360,000 compounds, 0.14% hits;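 note: plate controls were vehicle for no effect and positive control for full effect; nearly all actives have a fitted effect of over 50% in size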
USP1 inh: blocks the human USP1/UAF1 deubiquitinase complex; Potency, µM (doses to about 57.1 µM), inactives show at the top dose activity change, negative = inhibition, hits mostly inhibitors; 390,000 compounds, 0.23% hits; O94782; recombinant USP1/UAF1, Ub-Rhodamine cleavage fluorescence; AID 743255; note: % is set by controls: 0 for no effect and ±100 for the full control effect; nearly all actives have a fitted effect of over 60% in size
Target sequence (O94782 whole entry, looked up): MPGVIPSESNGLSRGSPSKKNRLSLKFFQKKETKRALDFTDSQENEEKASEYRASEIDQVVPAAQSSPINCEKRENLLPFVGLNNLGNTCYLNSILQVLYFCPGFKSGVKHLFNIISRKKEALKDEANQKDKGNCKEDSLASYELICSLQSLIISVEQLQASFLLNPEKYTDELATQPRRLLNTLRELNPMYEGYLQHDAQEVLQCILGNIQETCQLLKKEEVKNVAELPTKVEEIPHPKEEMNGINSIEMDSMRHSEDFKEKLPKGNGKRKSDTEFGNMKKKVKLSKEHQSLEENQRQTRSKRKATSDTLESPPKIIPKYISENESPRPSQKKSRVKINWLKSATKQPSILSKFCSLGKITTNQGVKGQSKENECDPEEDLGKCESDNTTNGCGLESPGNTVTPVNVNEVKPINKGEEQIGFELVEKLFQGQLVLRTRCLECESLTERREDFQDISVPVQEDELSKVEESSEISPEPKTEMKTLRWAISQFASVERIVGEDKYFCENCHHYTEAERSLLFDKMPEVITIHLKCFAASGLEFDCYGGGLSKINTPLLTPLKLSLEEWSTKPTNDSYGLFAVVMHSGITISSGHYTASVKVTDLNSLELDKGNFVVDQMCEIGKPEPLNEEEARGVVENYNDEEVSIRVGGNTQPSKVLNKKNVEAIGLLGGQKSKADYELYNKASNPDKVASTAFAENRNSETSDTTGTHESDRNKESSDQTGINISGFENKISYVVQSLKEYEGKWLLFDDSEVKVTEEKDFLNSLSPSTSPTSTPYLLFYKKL
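High-throughput fluorogenic screen: 1nM USP1/UAF1 complex, Ub-Rho substrate 150nM final, 50mM HEPES pH 7.8 with 0.5mM EDTA, 0.1 mg/ml BSA, 1mM TCEP and 0.01% Tween-20.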
EPAC2 antagonist: blocks human EPAC2 exchange factor; EPAC2 GEF exchange of Rap1B-BODIPY-GDP, fluorescence; Q8WZA2; 360,000 compounds, 0.18% hits; Potency, µM (series often up to 114 µM), for the others: at the top dose activity, negative = inhibition, hits mostly inhibitors; note: % is set by controls: 0 for no effect and ±100 for the full control effect; nearly all actives have a fitted effect of over 45% in size
12-LOX inh: blocks human arachidonate 12S-lipoxygenase. purified 12hLO, xylenol orange hydroperoxide absorbance. Potency, µM (series often up to 108 µM), for the others: at the highest dose activity change, negative = inhibition, most hits filed as inhibitors. 580,000 compounds, 1.1% hits. AID 1671190; note: % is set by controls: 0 for no effect and ±100 for the full control effect
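Hydroperoxide product was detected by ferrous iron/xylenol orange as the 573 to 405 nm absorbance ratio. Arachidonic acid at 40 uM (final) was turned over for 30 min at room temperature by 150 nM human 12hLO, pH 7.0 Hepes buffer, after 15 min compound preincubation.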
* marks the source's active call; other numbers are inactive results; ! = a repeat was not active. Calls come from the whole dose curve; as a rule, active = well fitted curve in the direction sought with a large enough effect; inconclusive = small, poorly fitted or top-dose-only effect, or another doubt; inactive = no such curve, though single readings can be large; an effect the other way counts as inactive or inconclusive. Potency is the fitted concentration of half-maximal effect.

How did CCN=c1scc(C)n1/N=C/c1ccc(O)c(O)c1O do in these assays?
EPAC2 ag: -5.5%; EPAC1 agonist: -13.7%; EPAC1 antagonist: 44.7µM*; USP1 inh: -20.3%; EPAC2 antagonist: -1.8%; 12-LOX inh: inconclusive

How did CC1CC(C)CN(C(=O)c2cccc(S(=O)(=O)Nc3cc(C(F)(F)F)ccc3Cl)c2)C1 (centres undefined) do in these assays?
EPAC2 ag: -14.3%; EPAC1 agonist: -12.7%; EPAC1 antagonist: 50.1µM*; USP1 inh: inconclusive; EPAC2 antagonist: 50.1µM*; 12-LOX inh: -9.0%

Results for CN(C)C(=O)/C(=C\C=C\c1ccccc1)NC(=O)c1ccccc1 ?
12-LOX inh: -26.4%

How did CC(C)C(=O)N1CCN(c2ccccc2NC(=S)NC(=O)c2cccs2)CC1 do in these assays?
EPAC2 ag: 9.5%; EPAC1 agonist: -14.4%; EPAC1 antagonist: -17.0%; USP1 inh: -21.5%; EPAC2 antagonist: 2.9%; 12-LOX inh: inconclusive

Results for CC(C)Cc1nc(OCC(N)=O)c(C#N)c2c1CCCC2 ?
12-LOX inh: -32.2%

How did NCCCC[C@@H]1NC(=O)c2cc([N+](=O)[O-])cc(I)c2SC[C@@H](C(N)=O)NC(=O)[C@H](Cc2ccc(O)cc2)NC1=O do in these assays?
EPAC2 ag: 7.5%; EPAC1 agonist: -7.9%; EPAC1 antagonist: 4.8%; USP1 inh: 14.8%; EPAC2 antagonist: -11.4%

What do the screens show for `O=C1C=CC(=O)N1c1ccc2ccccc2c1`?
EPAC2 ag: 12.3%; EPAC1 agonist: 15.3%; EPAC1 antagonist: -6.8%; USP1 inh: -24.0%; EPAC2 antagonist: 1.2%; 12-LOX inh: 39.8µM*

What do the screens show for `CC(=O)c1ccc(CC(=O)O)s1`?
12-LOX inh: -70.1%

Results for O=C(COC(=O)CSc1cccc2cccc(Cl)c12)Nc1ncc(C(F)(F)F)cc1Cl ?
EPAC2 ag: -9.0%; EPAC1 agonist: -9.3%; EPAC1 antagonist: -11.5%; USP1 inh: -7.2%; EPAC2 antagonist: -13.5%; 12-LOX inh: 28.2µM*

How did CCNCc1ccc(-c2ccccc2)o1 do in these assays?
12-LOX inh: 15.8µM*!

How did CCCCCC(=O)N1C[C@H](n2cc(COC(=O)c3ccccc3)nn2)[C@@H](O)C[C@@H]1c1ccc(C)cc1 do in these assays?
EPAC2 ag: 11.3%; EPAC1 agonist: -18.4%; EPAC1 antagonist: -13.5%; USP1 inh: -10.7%; EPAC2 antagonist: -21.5%; 12-LOX inh: 39.8µM*

Results for COc1cc(-c2cc(=O)c3ccc(O)cc3o2)cc(OC)c1OC ?
12-LOX inh: 0.5%

How did CCCc1nn2cc(-c3ccc(C)c(C)c3)nc2s1 do in these assays?
USP1 inh: -10.0%; 12-LOX inh: -10.9%

What do the screens show for `CC(C)(C)c1cc(-c2ccccc2)cc(C(C)(C)C)c1O`?
12-LOX inh: -0.6%

What do the screens show for `C/C(=N\NC(=S)NCCc1ccccc1)c1ccc(C#N)cc1`?
EPAC2 ag: -7.1%; EPAC1 agonist: 1.2%; EPAC1 antagonist: 11.5%; USP1 inh: -14.4%; EPAC2 antagonist: 4.5%; 12-LOX inh: 0.0%

How did NC(N)=NCc1ccc(CN2CCCC2)cc1 do in these assays?
12-LOX inh: 44.7µM*

Results for CN(Cc1ccc(-c2ccc(Cl)cc2)o1)C(=O)CNC(=O)c1ccc(F)cc1 ?
12-LOX inh: -18.8%
